We go through four compounds from the supplement of paper PMC9262897, “Low-cost anti-mycobacterial drug discovery using engineered E. coli” (Nature Communications, 2022).

± gives the standard deviation of the averaged measurements.

Holding throughout (assay): growth (OD600 after 10 h); higher = more growth (less inhibition)
Test [1] has as its system E. coli TESEC Alr+ wild-type control. Conditions: compound 0.1 mM; raw OD600 reference: median of DMSO wells 0.241, cell-free background 0.041. As to the method: (§1)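 TESEC Mtb Alr E. coli, or the Alr+ wild-type control, in 384-well plates with Prestwick library compounds at 0.1 mM and 1% DMSO, across arabinose induction levels of 1E3 to 1E7 nM. Growth is read as OD600 after 10 h at 37 °C in triplicate biological replicates.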

Test [2] deals with E. coli TESEC Mtb Alr. Conditions: compound 0.1 mM. As to the method: as §1
The next test concerns E. coli TESEC Mtb Asd. Conditions: compound 0.1 mM. The procedure: (§2)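 TESEC E. coli strains in which the native enzyme is deleted and replaced by arabinose-inducible Mtb Asd, DapB, CysH or TrpD, each grown in its selective medium. Strains were screened against the Prestwick library at 0.1 mM and 1% DMSO in 384-well format at low and high arabinose induction. Growth is read as OD600 after 10 h in triplicate.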

The test system of another test is E. coli TESEC Mtb DapB. As to conditions: compound 0.1 mM. The procedure:
as §2

The subject of test [3] is E. coli TESEC Alr+ wild-type control. Conditions: compound 0.1 mM; raw OD600 reference: median of DMSO wells 0.49, cell-free background 0.052. As to the method:
(§3)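 TESEC Mtb Alr E. coli (ΔaraC ΔtolC ΔentC Δalr ΔdadX, arabinose-inducible Mtb Alr) or the Alr+ wild-type control strain, grown in defined M9-fructose medium without D-alanine in 96-well plates with Prestwick library compounds at 0.1 mM and 1% DMSO. Low Alr induction is 0.1 µM arabinose and high induction is 10 mM arabinose.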

Test [4] has as its system E. coli TESEC Mtb Alr. As to conditions: compound 0.1 mM. As to the method: as §3
This is another data set of the same source.

[5] abbreviates: arabinose 1000 nM, raw OD600 reference: median of DMSO wells 0.294, cell-free background 0.041.
Where [6] appears, read: arabinose 10000 nM, raw OD600 reference: median of DMSO wells 0.264, cell-free background 0.041.
Setting [7] is: arabinose 100000 nM, raw OD600 reference: median of DMSO wells 0.201, cell-free background 0.041.
The mark [8] stands for this setting: arabinose 1000000 nM, raw OD600 reference: median of DMSO wells 0.193, cell-free background 0.041.
Setting [9] is: arabinose 10000000 nM, raw OD600 reference: median of DMSO wells 0.146, cell-free background 0.041.
[10] abbreviates: arabinose induction (level): High, raw OD600 reference: median of DMSO wells 0.331, cell-free background 0.041.
The mark [11] stands for this setting: arabinose induction (level): Low, raw OD600 reference: median of DMSO wells 0.417, cell-free background 0.041.
Setting [12] is: arabinose induction (level): High, raw OD600 reference: median of DMSO wells […], cell-free background 0.041.
[13] abbreviates: arabinose induction (level): Low, raw OD600 reference: median of DMSO wells 0.227, cell-free background 0.041.
[14] abbreviates: arabinose 100 nM, raw OD600 reference: median of DMSO wells 0.413, cell-free background 0.052.
Where [15] appears, read: arabinose 10000000 nM, raw OD600 reference: median of DMSO wells […], cell-free background 0.052.

`CCC1(C)CC(=O)NC1=O` (configuration not stated) [Ethosuximide]: the growth in test [1] came to 0.2481 ± 0.002; in the test on E. coli TESEC Mtb Alr [2] (setting [5]), 0.287 ± 0.014; in the test on E. coli TESEC Mtb Alr [2] (setting [6]) it was 0.267 ± 0.0062; in the test on E. coli TESEC Mtb Alr [2] (setting [7]) it was 0.219 ± 0.016; in the test on E. coli TESEC Mtb Alr [2] (setting [8]) it was 0.1876 ± 0.0001; in the test on E. coli TESEC Mtb Alr [2] (setting [9]) it was 0.141 ± 0.003. Further, the growth with E. coli TESEC Mtb Asd (setting [10]) is 0.38 ± 0.03; in the test on E. coli TESEC Mtb Asd (setting [11]) it was 0.417 ± 0.026; in the test on E. coli TESEC Mtb DapB (setting [12]), 0.1866 ± 0.0016; in the test on E. coli TESEC Mtb DapB (setting [13]), 0.245 ± 0.052; in test [3] it was 0.436 ± 0.043; in the test on E. coli TESEC Mtb Alr [4] (setting [14]), 0.4152 ± 0.0041. Moreover, the growth in the test with E. coli TESEC Mtb Alr [4] (setting [15]) came to 0.368 ± 0.019.
Take `COc1cccc(N(C)C(=S)Oc2ccc3c(c2)CCCC3)n1` [Liranaftate]: the growth in test [1] stood at 0.213 ± 0.0062; in the test with E. coli TESEC Mtb Alr [2] (setting [5]) it was 0.259 ± 0.0073; with E. coli TESEC Mtb Alr [2] (setting [6]), 0.2888 ± 0.0012; with E. coli TESEC Mtb Alr [2] (setting [7]), 0.167 ± 0.0063; with E. coli TESEC Mtb Alr [2] (setting [8]), 0.1202 ± 0.0011; with E. coli TESEC Mtb Alr [2] (setting [9]) it was 0.149 ± 0.0092. Further, the growth in the test with E. coli TESEC Mtb Asd (setting [10]) worked out at 0.297 ± 0.025; in the test on E. coli TESEC Mtb Asd (setting [11]), 0.426 ± 0.045; in the test on E. coli TESEC Mtb DapB (setting [12]) it was 0.196 ± 0.013; in the test with E. coli TESEC Mtb DapB (setting [13]) it was 0.224 ± 0.0065; in test [3], 0.385 ± 0.0054; in the test on E. coli TESEC Mtb Alr [4] (setting [14]), 0.407 ± 0.038. For the same compound, the growth in the test on E. coli TESEC Mtb Alr [4] (setting [15]) came to 0.127 ± 0.0031.
Consider `CC1(C)NC(=O)N(c2ccc([N+](=O)[O-])c(C(F)(F)F)c2)C1=O` [Nilutamide], for which the growth in test [1] turned out to be 0.216 ± 0.017; in the test with E. coli TESEC Mtb Alr [2] (setting [5]) it was 0.273 ± 0.0069; with E. coli TESEC Mtb Alr [2] (setting [6]), 0.256 ± 0.003; with E. coli TESEC Mtb Alr [2] (setting [7]) it was 0.189 ± 0.012; with E. coli TESEC Mtb Alr [2] (setting [8]), 0.153 ± 0.0033; in the test on E. coli TESEC Mtb Alr [2] (setting [9]), 0.142 ± 0.0062. The growth in the test with E. coli TESEC Mtb Asd (setting [10]) was found to be 0.281 ± 0.1; with E. coli TESEC Mtb Asd (setting [11]) it was 0.399 ± 0.042; in the test with E. coli TESEC Mtb DapB (setting [12]), 0.194 ± 0.012; in the test on E. coli TESEC Mtb DapB (setting [13]) it was 0.252 ± 0.0066; in test [3] it was 0.552 ± 0.064; in the test with E. coli TESEC Mtb Alr [4] (setting [14]), 0.396 ± 0.013. Besides, the growth with E. coli TESEC Mtb Alr [4] (setting [15]) came out at 0.295 ± 0.017.
With `CC(=O)Oc1ccccc1C(=O)O` [Acetylsalicylic acid], the growth came out at 0.242 ± 0.003 in test [1]; 0.2936 ± 0.0015 with E. coli TESEC Mtb Alr [2] (setting [5]); 0.292 ± 0.014 in the test with E. coli TESEC Mtb Alr [2] (setting [6]); 0.202 ± 0.019 in the test with E. coli TESEC Mtb Alr [2] (setting [7]); 0.19 ± 0.01 in the test on E. coli TESEC Mtb Alr [2] (setting [8]); 0.147 ± 0.0031 with E. coli TESEC Mtb Alr [2] (setting [9]). The growth in the test with E. coli TESEC Mtb Asd (setting [10]) was 0.264 ± 0.051; with E. coli TESEC Mtb Asd (setting [11]), 0.314 ± 0.022; in the test on E. coli TESEC Mtb DapB (setting [12]) it was 0.198 ± 0.016; with E. coli TESEC Mtb DapB (setting [13]), 0.237 ± 0.054; in test [3], 0.504 ± 0.027; with E. coli TESEC Mtb Alr [4] (setting [14]), 0.413 ± 0.011. For the same compound, the growth in the test on E. coli TESEC Mtb Alr [4] (setting [15]) was determined as 0.334 ± 0.012.
